# Test results taken from ChEMBL document CHEMBL3988442, “University of Dundee, Small-Polar-MMV Screening Library” (2021).
# For some of these results: Potency and affinity values are given separately.
# Key:
# Set-up in all cases: scale not given: direction of the effect not stated beside the values
# [1] = target: Protein translocase subunit SecA (Escherichia coli (strain K12)) (UniProt P10408); assay: Assay to Identify E. coli SecA ATPase Inhibitors; format: functional; conditions: 30 µM
# [2] = target: T1, Ubiquitin-activating enzyme e1, putative (Leishmania donovani (strain BPK282A1)) (UniProt E9BSI1); assay: Leishmania donovani Ubiquitin Activating Enzyme (LdE1); format: functional; conditions: 30 µM
# T1 sequence (whole entry): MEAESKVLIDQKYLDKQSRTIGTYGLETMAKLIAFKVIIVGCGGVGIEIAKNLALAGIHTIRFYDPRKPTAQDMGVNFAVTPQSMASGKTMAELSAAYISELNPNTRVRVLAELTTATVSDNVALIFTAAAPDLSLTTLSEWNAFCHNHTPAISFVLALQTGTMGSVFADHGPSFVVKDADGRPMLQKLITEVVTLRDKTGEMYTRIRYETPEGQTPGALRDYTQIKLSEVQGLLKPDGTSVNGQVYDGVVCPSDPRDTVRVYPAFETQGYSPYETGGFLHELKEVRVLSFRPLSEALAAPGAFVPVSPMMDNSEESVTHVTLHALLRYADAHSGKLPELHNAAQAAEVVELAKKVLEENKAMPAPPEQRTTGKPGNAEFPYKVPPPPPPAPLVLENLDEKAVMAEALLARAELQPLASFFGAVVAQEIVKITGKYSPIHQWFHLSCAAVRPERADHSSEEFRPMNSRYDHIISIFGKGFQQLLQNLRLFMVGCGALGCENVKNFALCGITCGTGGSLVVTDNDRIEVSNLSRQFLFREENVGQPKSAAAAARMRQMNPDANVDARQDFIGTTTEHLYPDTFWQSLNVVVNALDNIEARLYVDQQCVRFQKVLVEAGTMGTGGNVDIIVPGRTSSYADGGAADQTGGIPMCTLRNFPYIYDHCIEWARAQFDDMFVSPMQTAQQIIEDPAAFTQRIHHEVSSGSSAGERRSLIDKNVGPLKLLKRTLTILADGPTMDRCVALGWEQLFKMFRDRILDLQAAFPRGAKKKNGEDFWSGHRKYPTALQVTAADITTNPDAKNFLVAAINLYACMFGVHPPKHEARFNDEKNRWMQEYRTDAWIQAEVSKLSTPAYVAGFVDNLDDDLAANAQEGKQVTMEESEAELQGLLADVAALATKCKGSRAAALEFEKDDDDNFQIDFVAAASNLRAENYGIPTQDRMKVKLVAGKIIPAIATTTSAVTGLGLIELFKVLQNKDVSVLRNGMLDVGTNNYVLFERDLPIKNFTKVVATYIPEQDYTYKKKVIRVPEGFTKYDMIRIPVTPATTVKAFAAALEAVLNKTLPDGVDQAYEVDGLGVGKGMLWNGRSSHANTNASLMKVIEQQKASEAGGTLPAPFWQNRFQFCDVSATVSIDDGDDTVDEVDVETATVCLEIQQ
# [3] = target: AMP-activated protein kinase, AMPK (Homo sapiens) (UniProt P54646+O43741+P54619+Q9UGJ0+Q9Y478+Q13131+Q9UGI9); assay: AMP-dependent Kinase enzyme assay. An in vitro enzyme assay that detects ADP turnover that is directly proportional to AMPK activity. This uses naive AMPK that is activated during the assay with MK-8722; format: functional; conditions: 30 µM
# [4] = target: Sialic acid-binding Ig-like lectin 9 (Homo sapiens) (UniProt Q9Y336); assay: Hs-Siglec9 ALPHAscreen SOP 20170721; conditions: 10 µM
# Sialic acid-binding Ig-like lectin 9 (Homo sapiens), sequence (Q9Y336 whole entry): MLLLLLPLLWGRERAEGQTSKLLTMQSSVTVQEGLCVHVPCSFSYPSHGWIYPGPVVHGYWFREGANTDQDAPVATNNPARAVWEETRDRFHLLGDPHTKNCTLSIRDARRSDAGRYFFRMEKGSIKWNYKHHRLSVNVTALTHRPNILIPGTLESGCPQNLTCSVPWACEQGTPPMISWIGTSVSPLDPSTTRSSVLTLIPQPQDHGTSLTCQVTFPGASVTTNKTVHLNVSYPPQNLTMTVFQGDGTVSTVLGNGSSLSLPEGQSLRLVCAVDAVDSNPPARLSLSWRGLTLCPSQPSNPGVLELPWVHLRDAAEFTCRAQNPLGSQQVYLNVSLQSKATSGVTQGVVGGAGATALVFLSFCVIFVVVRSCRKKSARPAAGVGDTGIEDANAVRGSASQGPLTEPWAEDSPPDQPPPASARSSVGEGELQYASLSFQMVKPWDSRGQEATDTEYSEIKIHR
# [5] = system: Trypanosoma cruzi; assay: Trypanosoma cruzi phosphomannomutase and mannose-1-phosphate guanylyltransferase assay; format: functional; conditions: 10 µM
# [6] = target: T2, Arginase-2, mitochondrial (Homo sapiens) (UniProt P78540); assay: in vitro enzyme assay to detect the production of urea directly proportional to the activity of Arginase II; format: functional; conditions: 33.3 µM; further: in the data most compounds retested in dose-response had high values
# T2 sequence (whole entry): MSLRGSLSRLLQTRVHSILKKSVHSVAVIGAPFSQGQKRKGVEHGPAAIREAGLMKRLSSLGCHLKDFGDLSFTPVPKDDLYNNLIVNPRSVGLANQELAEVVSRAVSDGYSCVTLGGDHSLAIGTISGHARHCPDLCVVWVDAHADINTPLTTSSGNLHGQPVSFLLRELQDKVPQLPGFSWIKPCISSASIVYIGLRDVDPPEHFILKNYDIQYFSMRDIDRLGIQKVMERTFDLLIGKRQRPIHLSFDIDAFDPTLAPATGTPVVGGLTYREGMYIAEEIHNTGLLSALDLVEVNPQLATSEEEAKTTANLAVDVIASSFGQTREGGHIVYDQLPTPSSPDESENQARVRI
# [7] = target: T3, Proteasome subunit beta (Trypanosoma cruzi) (UniProt O96673); assay: Trypanosoma cruzi proteasome chymotrypsin-like activity (TcProtChymo) assay.; further: in the data most compounds retested in dose-response had high values; format: functional; conditions: 9.37 µM
# T3 sequence (whole entry): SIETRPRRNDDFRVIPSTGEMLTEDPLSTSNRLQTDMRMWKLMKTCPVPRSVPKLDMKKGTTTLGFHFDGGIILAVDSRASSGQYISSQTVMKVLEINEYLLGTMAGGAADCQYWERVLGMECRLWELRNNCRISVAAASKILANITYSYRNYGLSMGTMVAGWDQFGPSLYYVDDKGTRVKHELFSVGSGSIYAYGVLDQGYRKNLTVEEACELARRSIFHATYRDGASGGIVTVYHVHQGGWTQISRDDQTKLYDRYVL
# [8] = species: Homo sapiens; assay: To identify inhibition of the IFN signalling (Jak-Stat) pathway via expression of an eGFP reporter gene under the control of an IFN-stimulated response element (ISRE) containing MxA promoter.; format: functional; conditions: 30 µM
# [9] = target: T4, Tyrosyl-tRNA synthetase, putative (Trypanosoma cruzi (strain CL Brener)) (UniProt Q4DSP6); assay: Trypanosoma cruzi tyrosyl tRNA synthetase (TcYRS) _High Tyrosine SOP; format: functional; conditions: 30 µM; further: in the data most compounds retested in dose-response had high values
# T4 sequence (whole entry): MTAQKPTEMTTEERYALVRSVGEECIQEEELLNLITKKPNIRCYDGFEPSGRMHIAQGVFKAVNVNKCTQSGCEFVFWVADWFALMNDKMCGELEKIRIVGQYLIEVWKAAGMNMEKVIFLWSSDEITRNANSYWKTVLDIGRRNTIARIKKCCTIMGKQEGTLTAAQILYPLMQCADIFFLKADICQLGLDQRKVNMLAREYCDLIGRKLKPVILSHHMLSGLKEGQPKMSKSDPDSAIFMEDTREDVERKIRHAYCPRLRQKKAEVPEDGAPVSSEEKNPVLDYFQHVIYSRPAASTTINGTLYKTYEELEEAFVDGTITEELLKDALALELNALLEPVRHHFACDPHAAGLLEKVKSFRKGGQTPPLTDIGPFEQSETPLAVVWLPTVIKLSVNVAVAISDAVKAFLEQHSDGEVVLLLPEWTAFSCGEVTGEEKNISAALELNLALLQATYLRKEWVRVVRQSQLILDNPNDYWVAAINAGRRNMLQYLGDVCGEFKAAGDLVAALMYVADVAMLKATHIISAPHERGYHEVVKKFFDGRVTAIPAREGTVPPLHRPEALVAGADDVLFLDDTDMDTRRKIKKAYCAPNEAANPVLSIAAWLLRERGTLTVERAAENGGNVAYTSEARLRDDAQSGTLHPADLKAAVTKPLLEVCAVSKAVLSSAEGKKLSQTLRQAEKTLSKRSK
# [10] = target: T4, Tyrosyl-tRNA synthetase, putative (Trypanosoma cruzi (strain CL Brener)); assay: Trypanosoma cruzi tyrosyl tRNA synthetase (TcYRS) SOP; format: functional; conditions: 30 µM
# [11] = target: Chromo domain-containing protein 1 (Saccharomyces cerevisiae (strain ATCC 204508 / S288c) (Baker's yeast)) (UniProt P32657); assay: ScCHD-1 Enzyme Inhibition Assay; format: functional; conditions: 30 µM; further: in the data most compounds retested in dose-response had high values
# Chromo domain-containing protein 1 (Saccharomyces cerevisiae (strain ATCC 204508 / S288c) (Baker's yeast)), sequence (P32657 whole entry, the tested form may be a part): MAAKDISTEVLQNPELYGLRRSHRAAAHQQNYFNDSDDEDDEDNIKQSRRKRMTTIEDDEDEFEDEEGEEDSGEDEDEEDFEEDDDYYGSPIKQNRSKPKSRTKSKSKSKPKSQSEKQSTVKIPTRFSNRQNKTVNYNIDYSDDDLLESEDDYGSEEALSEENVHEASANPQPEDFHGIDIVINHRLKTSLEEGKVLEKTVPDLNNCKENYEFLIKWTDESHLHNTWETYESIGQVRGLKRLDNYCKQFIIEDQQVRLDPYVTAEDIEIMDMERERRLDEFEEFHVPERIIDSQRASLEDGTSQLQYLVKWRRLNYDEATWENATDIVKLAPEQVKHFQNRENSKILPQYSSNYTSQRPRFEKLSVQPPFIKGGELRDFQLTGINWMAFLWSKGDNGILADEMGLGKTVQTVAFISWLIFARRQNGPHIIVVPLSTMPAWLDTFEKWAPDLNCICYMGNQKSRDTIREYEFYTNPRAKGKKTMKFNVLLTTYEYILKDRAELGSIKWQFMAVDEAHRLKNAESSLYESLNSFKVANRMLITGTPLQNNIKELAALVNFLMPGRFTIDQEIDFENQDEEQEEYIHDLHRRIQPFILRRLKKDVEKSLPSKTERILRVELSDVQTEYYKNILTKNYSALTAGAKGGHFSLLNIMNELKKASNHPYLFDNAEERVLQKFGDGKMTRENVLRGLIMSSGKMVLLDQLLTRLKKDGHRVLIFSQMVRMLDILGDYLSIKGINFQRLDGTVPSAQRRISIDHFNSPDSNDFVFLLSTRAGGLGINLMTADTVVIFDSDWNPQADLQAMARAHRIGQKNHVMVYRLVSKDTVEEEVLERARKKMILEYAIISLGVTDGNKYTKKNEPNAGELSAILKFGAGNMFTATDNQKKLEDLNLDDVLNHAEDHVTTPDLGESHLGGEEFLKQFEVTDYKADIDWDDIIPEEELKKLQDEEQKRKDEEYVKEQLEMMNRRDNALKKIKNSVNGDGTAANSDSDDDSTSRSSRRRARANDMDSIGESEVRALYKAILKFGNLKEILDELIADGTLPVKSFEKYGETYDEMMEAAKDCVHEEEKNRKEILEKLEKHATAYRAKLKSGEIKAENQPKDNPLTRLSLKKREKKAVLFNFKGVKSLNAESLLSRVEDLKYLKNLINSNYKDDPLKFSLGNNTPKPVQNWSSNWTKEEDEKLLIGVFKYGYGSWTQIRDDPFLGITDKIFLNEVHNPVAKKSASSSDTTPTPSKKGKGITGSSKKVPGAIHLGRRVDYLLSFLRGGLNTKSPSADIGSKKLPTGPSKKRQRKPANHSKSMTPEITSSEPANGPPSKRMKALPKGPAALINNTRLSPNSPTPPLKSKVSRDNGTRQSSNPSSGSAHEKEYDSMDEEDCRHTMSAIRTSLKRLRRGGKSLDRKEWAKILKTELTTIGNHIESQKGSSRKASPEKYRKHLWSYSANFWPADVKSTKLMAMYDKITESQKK
# Protein translocase subunit SecA (Escherichia coli (strain K12)), sequence (P10408 whole entry): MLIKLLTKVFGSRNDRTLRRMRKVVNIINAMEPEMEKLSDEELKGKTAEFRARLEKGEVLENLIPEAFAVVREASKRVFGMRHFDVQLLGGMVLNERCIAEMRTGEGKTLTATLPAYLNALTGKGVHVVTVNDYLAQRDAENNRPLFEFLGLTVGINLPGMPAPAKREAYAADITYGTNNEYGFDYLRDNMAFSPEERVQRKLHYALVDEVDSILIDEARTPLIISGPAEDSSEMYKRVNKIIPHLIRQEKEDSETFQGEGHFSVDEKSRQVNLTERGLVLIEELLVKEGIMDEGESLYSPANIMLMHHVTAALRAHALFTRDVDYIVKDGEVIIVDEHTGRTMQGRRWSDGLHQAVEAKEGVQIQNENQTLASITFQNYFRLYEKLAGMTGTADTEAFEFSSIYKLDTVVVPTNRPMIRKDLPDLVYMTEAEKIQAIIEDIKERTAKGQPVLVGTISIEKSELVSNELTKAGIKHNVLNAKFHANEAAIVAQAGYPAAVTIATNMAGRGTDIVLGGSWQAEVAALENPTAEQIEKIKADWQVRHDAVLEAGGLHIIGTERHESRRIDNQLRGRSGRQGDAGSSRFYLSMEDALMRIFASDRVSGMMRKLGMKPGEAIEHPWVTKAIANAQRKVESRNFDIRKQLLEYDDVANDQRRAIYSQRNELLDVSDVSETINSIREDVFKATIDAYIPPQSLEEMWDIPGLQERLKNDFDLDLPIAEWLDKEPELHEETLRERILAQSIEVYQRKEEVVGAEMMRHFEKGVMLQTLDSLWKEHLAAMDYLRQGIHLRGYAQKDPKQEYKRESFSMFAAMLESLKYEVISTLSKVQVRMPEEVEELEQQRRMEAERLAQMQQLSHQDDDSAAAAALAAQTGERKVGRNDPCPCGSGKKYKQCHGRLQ
SMILES,Percent Effect [1] [%],Percent Effect [2] [%],Percent Effect [3] [%],Percent Effect [4] [%],Percent Effect [5] [%],Percent Effect [6] [%],Percent Effect [7] [%],Percent Effect [8] [%],Percent Effect [9] [%],Percent Effect [10] [%],Percent Effect [11] [%]
Cc1cc(C)n(CC2CCCN2C(=O)CCCNc2ncccn2)n1 (stereo unspecified),-3.06,5.26,1.29,7.88,3.01,1.15,5.68,-8.34,6.37,9.76,-0.0349
O=C(c1cnc(-c2cccs2)s1)N1CCCC(n2cccn2)C1 (stereo unspecified),-4.52,13.5,1.78,1.67,-1.6,-2,3.24,13.5,5.42,11.1,-8.6
Cc1ccccc1CSc1nc(N)cc(N2CC[C@@H](O)C2)n1,-5.3,16.2,-11.2,22.8,7.33,-3.23,11.4,28.7,20.4,30.9,-7.45
COCCN1CCN(CCCS(C)(=O)=O)CC1C (stereo unspecified),-5.52,21.6,-8.32,7.36,9.56,0.924,9.16,4.15,9.9,28.1,52
CCOc1ccc(CC(CNC(=O)c2occc2C)C(N)=O)cc1 (stereo unspecified),-5.57,10.4,-18.6,-5.56,-3.23,1.47,3.64,9.64,7.62,11.8,-12.3
Cn1cnc2c1CCN(Cc1nc(-c3ccsc3)no1)C2,-6.98,18.9,-7.09,15.8,10.7,-3.14,5.57,2.25,7.92,25.6,-9.67
c1cc(CNCC2CNc3ccnn3C2)cc(N2CCCCC2)n1 (stereo unspecified),-3.28,19,-11.8,-8.9,13,-2.8,27.1,1.88,13.5,22.8,-27.6
CC(C)OCCCNC(=O)CN1CCC(N2CCN(C)C2=O)CC1,-4.79,-12.7,-9.11,10.6,4.82,-1.9,7.45,-2.11,-0.493,8.86,-6.17
CCc1c(C)nc2n(c1=O)CC(C(=O)Nc1nc3c(s1)CCCC3)CS2 (stereo unspecified),-2.52,13,6.33,7.47,2.86,-4.52,7.66,18.6,6.35,14.1,-8.32
CC(C)(NCC(=O)NCCC#N)c1ccc2c(c1)OCCO2,-3.57,27,-8.79,1.26,3.49,-8.42,17.3,3.81,4.43,23.5,-9.99
COc1c(C)cnc(CSc2nnc(C)s2)c1C,-4.15,5.33,-1.7,12.8,6.33,8.33,4.53,6.59,1.64,6.17,-14.7
